Activity calls are given as the source filed them. Rule for the calls: active = hit-call score of the fitted dose curve at least 0.9, where 1 is the maximum; inactive = score below 0.9.
Key:
[1] = read-out: Fatty acid synthase (Homo sapiens) (UniProt P49327); assay: LTEA_HepaRG_FASN: Life Technologies and Expression Analysis (LTEA) Assay for Fatty Acid Synthase (FASN) using HepaRG (AID 2283448); conditions: mRNA level, 48 h; actives raise or lower the signal;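 for AC50: differentiated human HepaRG liver cells in serum-free induction medium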
Summary of the method: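 HepaRG, 48 h exposure, 8-pt half-log series top 100 uM, 0.5% DMSO vehicle, duplicates. Readout: FASN transcript by Fluidigm qRT-PCR; housekeeping-normalized; bidirectional curve fit vs DMSO baseline.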

[2] = read-out: Cyclin D2 (CCND2), CCND2 (gene 894); assay: LTEA_HepaRG_CCND2: Life Technologies and Expression Analysis (LTEA) Assay for Cyclin D2 (CCND2) using HepaRG (AID 2283449); conditions: mRNA level, 48 h; actives raise or lower the signal;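 note: CCND2 transcript measured by TaqMan qRT-PCR and normalised to three housekeeping genes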
Summary of the method: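 HepaRG, 48 h dosing, 8-pt half-log curve from 100 uM, 0.5% DMSO; duplicate wells. Readout: CCND2 transcript by microfluidic qRT-PCR, housekeeping-normalised; bidirectional fit vs DMSO baseline.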

[3] = read-out: Cyclin Dependent Kinase Inhibitor 1A (CDKN1A), CDKN1A (gene 1026); assay: LTEA_HepaRG_CDKN1A: Life Technologies and Expression Analysis (LTEA) Assay for Cyclin Dependent Kinase Inhibitor 1A (CDKN1A) using HepaRG (AID 2283450); conditions: mRNA level, 48 h; actives raise or lower the signal
Summary of the method: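 Expression quantified by Fluidigm qRT-PCR with ACTB, GAPDH and POLR2A normalization, fitted bidirectionally against 0.5% DMSO. Cells: HepaRG, plated 48 h then treated 48 h in serum-free induction medium, top concentration 100 uM with half-log dilutions.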

[4] = read-out: Cyclin D1 (CCND1), CCND1 (gene 595); assay: LTEA_HepaRG_CCND1: Life Technologies and Expression Analysis (LTEA) Assay for Cyclin D1 (CCND1) using HepaRG (AID 2283451); conditions: mRNA level, 48 h; actives raise or lower the signal;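 for AC50: differentiated human HepaRG liver cells in serum-free induction medium; TaqMan qRT-PCR transcript level normalised to ACTB GAPDH and POLR2A housekeeping genes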
Summary of the method: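 Expression of CCND1 was quantified by qRT-PCR on Fluidigm arrays using ACTB, GAPDH and POLR2A as reference genes. HepaRG cultures, plated 48 h beforehand, were dosed for 48 h at up to 100 uM (half-log, 8 points) in 0.5% DMSO.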

[5] = read-out: catalase (CAT), CAT (gene 847); assay: LTEA_HepaRG_CAT: Life Technologies and Expression Analysis (LTEA) Assay for catalase (CAT) using HepaRG (AID 2283452); conditions: mRNA level, 48 h; actives raise or lower the signal
Summary of the method: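 HepaRG cells in serum-free induction medium, 0.5% DMSO vehicle, exposed 48 h in duplicate over 8 half-log concentrations from 100 uM. CAT mRNA measured by qRT-PCR, normalized to ACTB, GAPDH, POLR2A; bidirectional fit versus DMSO.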

[6] = read-out: flavin-containing dimethylaniline monooxygenases 3 (FMO3), FMO3 (gene 2328); assay: LTEA_HepaRG_FMO3: Life Technologies and Expression Analysis (LTEA) Assay for flavin-containing dimethylaniline monooxygenases 3 (FMO3) using HepaRG (AID 2283453); conditions: mRNA level, 48 h; actives raise or lower the signal
Summary of the method: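 Eight-point concentration-response in serum-free HepaRG cultures (top 100 uM, 0.5% DMSO, 48 h). Read-out: FMO3 mRNA level normalized to three endogenous control genes, fitted bidirectionally versus vehicle.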

[7] = read-out: Cytochrome P450 (CYP1A1), CYP1A1 (gene 1543); assay: LTEA_HepaRG_CYP1A1: Life Technologies and Expression Analysis (LTEA) Assay for Cytochrome P450 (CYP1A1) using HepaRG (AID 2283454); conditions: mRNA level, 48 h; actives raise or lower the signal
Summary of the method: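 CYP1A1 transcript levels measured by Fluidigm qRT-PCR against three housekeeping genes, 48 h after chemical dosing of human HepaRG cells (highest concentration 100 uM, half-log steps, 0.5% DMSO vehicle). Gain or loss of signal fitted relative to DMSO.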

[8] = read-out: CFLAR gene, CFLAR (gene 8837); assay: LTEA_HepaRG_CFLAR: Life Technologies and Expression Analysis (LTEA) Assay for CFLAR gene using HepaRG (AID 2283455); conditions: mRNA level, 48 h; actives raise or lower the signal
Summary of the method: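 qRT-PCR read-out (Fluidigm/TaqMan) of CFLAR mRNA, normalized to three housekeeping genes, in differentiated human HepaRG cells after 48 h chemical exposure; 8-point half-log series from 100 uM in 0.5% DMSO; bidirectional curve fitting versus DMSO.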

[9] = read-out: Forkhead box O1 (FOXO1), FOXO1 (gene 2308); assay: LTEA_HepaRG_FOXO1: Life Technologies and Expression Analysis (LTEA) Assay for Forkhead box O1 (FOXO1) using HepaRG (AID 2283456); conditions: mRNA level, 48 h; actives raise or lower the signal
Summary of the method: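 HepaRG, 48 h exposure, 8-pt half-log series from 100 uM in 0.5% DMSO, duplicates; Fluidigm qRT-PCR mRNA, housekeeping-normalised; bidirectional fit vs DMSO baseline.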

[10] = CEETOX_H295R_TESTO: CeeTox H295R High-throughput Steroidogenesis Assay for Testosterone (TESTO) (AID 2283457); conditions: actives raise or lower the signal;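 note: cells exposed to chemicals for 48 h before medium collection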
Summary of the method: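 Testosterone secreted into the medium over 48 h by H295R cells (maximum passage 10) was quantified by LC-MS/MS after MTBE extraction. Fitted in both directions against DMSO, with concentrations diluted until MTT viability was ≥70%.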

[11] = read-out: growth arrest and DNA damage 45 (GADD45A), GADD45A (gene 1647); assay: LTEA_HepaRG_GADD45A: Life Technologies and Expression Analysis (LTEA) Assay for growth arrest and DNA damage 45 (GADD45A) using HepaRG (AID 2283458); conditions: mRNA level, 48 h; actives raise or lower the signal
Summary of the method: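 HepaRG, 48 h exposure, 8 conc. (top 100 uM, half-log steps), 0.5% DMSO vehicle, duplicates. Read-out: qRT-PCR mRNA level, housekeeping-normalized (ACTB/GAPDH/POLR2A). Curves fit bidirectionally vs DMSO baseline.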

[12] = read-out: Forkhead box O3 (FOXO3), FOXO3 (gene 2309); assay: LTEA_HepaRG_FOXO3: Life Technologies and Expression Analysis (LTEA) Assay for Forkhead box O3 (FOXO3) using HepaRG (AID 2283459); conditions: mRNA level, 48 h; actives raise or lower the signal
Summary of the method: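 qRT-PCR readout of FOXO3 transcript, normalized to three housekeeping genes (ACTB, GAPDH, POLR2A); gain or loss fitted against 0.5% DMSO vehicle. HepaRG cells, 48 h chemical exposure, 8-point half-log series, top 100 uM.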

[13] = read-out: ABC Transporter (ABCB1), ABCB1 (gene 5243); assay: LTEA_HepaRG_ABCB1: Life Technologies and Expression Analysis (LTEA) Assay for ABC Transporter (ABCB1) using HepaRG (AID 2283460); conditions: mRNA level, 48 h; actives raise or lower the signal
Summary of the method: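 HepaRG, 48 h exposure, 8-pt half-log series from 100 uM, 0.5% DMSO vehicle, duplicates. Readout: ABCB1 transcript by Fluidigm TaqMan qRT-PCR, housekeeping-normalized; bidirectional curve fit vs DMSO baseline.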

[14] = read-out: ABC Transporter (ABCC3), ABCC3 (gene 8714); assay: LTEA_HepaRG_ABCC3: Life Technologies and Expression Analysis (LTEA) Assay for ABC Transporter (ABCC3) using HepaRG (AID 2283462); conditions: mRNA level, 48 h; actives raise or lower the signal
Summary of the method: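 Transcript level by TaqMan qRT-PCR, normalised to three housekeeping genes, fitted in both directions relative to vehicle. Chemicals tested in duplicate at eight half-log concentrations up to 100 uM for 48 h on HepaRG cells (0.5% DMSO).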

[15] = read-out: ABC Transporter (ABCB11), ABCB11 (gene 8647); assay: LTEA_HepaRG_ABCB11: Life Technologies and Expression Analysis (LTEA) Assay for ABC Transporter (ABCB11) using HepaRG (AID 2283463); conditions: mRNA level, 48 h; actives raise or lower the signal
Summary of the method: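 HepaRG, 48 h exposure, 8-pt half-log CRC top 100 uM, 0.5% DMSO vehicle, duplicates. Readout: TaqMan qRT-PCR of ABCB11 mRNA, housekeeping-normalized (ACTB/GAPDH/POLR2A). Bidirectional fit vs DMSO baseline.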

[16] = read-out: ABC Transporter (ABCC2), ABCC2 (gene 1244); assay: LTEA_HepaRG_ABCC2: Life Technologies and Expression Analysis (LTEA) Assay for ABC Transporter (ABCC2) using HepaRG (AID 2283464); conditions: mRNA level, 48 h; actives raise or lower the signal
Summary of the method: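 Endpoint is ABCC2 transcript level from qRT-PCR, normalized to three housekeeping genes and fitted bidirectionally relative to DMSO. Human HepaRG cells received test chemical for 48 h at up to 100 uM (8 points, half-log steps, 0.5% DMSO), duplicate wells.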

[17] = read-out: Broad substrate specificity ATP-binding cassette transporter ABCG2 (Homo sapiens) (UniProt Q9UNQ0); assay: LTEA_HepaRG_ABCG2: Life Technologies and Expression Analysis (LTEA) Assay for ABC Transporter (ABCG2) using HepaRG (AID 2283465); conditions: mRNA level, 48 h; actives raise or lower the signal
Summary of the method: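 HepaRG, 48 h exposure, 8-pt half-log series from 100 uM, 0.5% DMSO vehicle, duplicates. Readout: ABCG2 transcript by qRT-PCR (Fluidigm array), housekeeping-normalized; bidirectional curve fit relative to DMSO baseline.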

[18] = read-out: ATP-citrate lyase (ACLY), ACLY (gene 47); assay: LTEA_HepaRG_ACLY: Life Technologies and Expression Analysis (LTEA) Assay for ATP-citrate lyase (ACLY) using HepaRG (AID 2283466); conditions: mRNA level, 48 h; actives raise or lower the signal
Summary of the method: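 qRT-PCR readout of ACLY transcript after 48 h chemical treatment of HepaRG cells; expression normalized to three housekeeping genes. Eight-point half-log series, highest 100 uM, 0.5% DMSO vehicle. Gain or loss fitted against DMSO baseline.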

[19] = read-out: Peroxisomal acyl-coenzyme A oxidase 1 (ACOX1) gene, ACOX1 (gene 51); assay: LTEA_HepaRG_ACOX1: Life Technologies and Expression Analysis (LTEA) Assay for Peroxisomal acyl-coenzyme A oxidase 1 (ACOX1) gene using HepaRG (AID 2283467); conditions: mRNA level, 48 h; actives raise or lower the signal
Summary of the method: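 HepaRG, 48 h chemical exposure, 8-pt half-log series from 100 uM top, 0.5% DMSO vehicle, duplicates. Readout: ACOX1 mRNA by Fluidigm qRT-PCR, housekeeping-normalized; bidirectional fit vs DMSO baseline.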

[20] = read-out: growth arrest and DNA damage 45 (GADD45B), GADD45B (gene 4616); assay: LTEA_HepaRG_GADD45B: Life Technologies and Expression Analysis (LTEA) Assay for growth arrest and DNA damage 45 (GADD45B) using HepaRG (AID 2283461); conditions: mRNA level, 48 h; actives raise or lower the signal
Summary of the method: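 Transcript level quantified by Fluidigm TaqMan qRT-PCR with three housekeeping genes for normalization, analyzed for up- or down-regulation against 0.5% DMSO. HepaRG cultures dosed 48 h at eight half-log concentrations up to 100 uM, duplicates.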

Measured: AC50

Fatty acid synthase (Homo sapiens), sequence (P49327 whole entry, looked up): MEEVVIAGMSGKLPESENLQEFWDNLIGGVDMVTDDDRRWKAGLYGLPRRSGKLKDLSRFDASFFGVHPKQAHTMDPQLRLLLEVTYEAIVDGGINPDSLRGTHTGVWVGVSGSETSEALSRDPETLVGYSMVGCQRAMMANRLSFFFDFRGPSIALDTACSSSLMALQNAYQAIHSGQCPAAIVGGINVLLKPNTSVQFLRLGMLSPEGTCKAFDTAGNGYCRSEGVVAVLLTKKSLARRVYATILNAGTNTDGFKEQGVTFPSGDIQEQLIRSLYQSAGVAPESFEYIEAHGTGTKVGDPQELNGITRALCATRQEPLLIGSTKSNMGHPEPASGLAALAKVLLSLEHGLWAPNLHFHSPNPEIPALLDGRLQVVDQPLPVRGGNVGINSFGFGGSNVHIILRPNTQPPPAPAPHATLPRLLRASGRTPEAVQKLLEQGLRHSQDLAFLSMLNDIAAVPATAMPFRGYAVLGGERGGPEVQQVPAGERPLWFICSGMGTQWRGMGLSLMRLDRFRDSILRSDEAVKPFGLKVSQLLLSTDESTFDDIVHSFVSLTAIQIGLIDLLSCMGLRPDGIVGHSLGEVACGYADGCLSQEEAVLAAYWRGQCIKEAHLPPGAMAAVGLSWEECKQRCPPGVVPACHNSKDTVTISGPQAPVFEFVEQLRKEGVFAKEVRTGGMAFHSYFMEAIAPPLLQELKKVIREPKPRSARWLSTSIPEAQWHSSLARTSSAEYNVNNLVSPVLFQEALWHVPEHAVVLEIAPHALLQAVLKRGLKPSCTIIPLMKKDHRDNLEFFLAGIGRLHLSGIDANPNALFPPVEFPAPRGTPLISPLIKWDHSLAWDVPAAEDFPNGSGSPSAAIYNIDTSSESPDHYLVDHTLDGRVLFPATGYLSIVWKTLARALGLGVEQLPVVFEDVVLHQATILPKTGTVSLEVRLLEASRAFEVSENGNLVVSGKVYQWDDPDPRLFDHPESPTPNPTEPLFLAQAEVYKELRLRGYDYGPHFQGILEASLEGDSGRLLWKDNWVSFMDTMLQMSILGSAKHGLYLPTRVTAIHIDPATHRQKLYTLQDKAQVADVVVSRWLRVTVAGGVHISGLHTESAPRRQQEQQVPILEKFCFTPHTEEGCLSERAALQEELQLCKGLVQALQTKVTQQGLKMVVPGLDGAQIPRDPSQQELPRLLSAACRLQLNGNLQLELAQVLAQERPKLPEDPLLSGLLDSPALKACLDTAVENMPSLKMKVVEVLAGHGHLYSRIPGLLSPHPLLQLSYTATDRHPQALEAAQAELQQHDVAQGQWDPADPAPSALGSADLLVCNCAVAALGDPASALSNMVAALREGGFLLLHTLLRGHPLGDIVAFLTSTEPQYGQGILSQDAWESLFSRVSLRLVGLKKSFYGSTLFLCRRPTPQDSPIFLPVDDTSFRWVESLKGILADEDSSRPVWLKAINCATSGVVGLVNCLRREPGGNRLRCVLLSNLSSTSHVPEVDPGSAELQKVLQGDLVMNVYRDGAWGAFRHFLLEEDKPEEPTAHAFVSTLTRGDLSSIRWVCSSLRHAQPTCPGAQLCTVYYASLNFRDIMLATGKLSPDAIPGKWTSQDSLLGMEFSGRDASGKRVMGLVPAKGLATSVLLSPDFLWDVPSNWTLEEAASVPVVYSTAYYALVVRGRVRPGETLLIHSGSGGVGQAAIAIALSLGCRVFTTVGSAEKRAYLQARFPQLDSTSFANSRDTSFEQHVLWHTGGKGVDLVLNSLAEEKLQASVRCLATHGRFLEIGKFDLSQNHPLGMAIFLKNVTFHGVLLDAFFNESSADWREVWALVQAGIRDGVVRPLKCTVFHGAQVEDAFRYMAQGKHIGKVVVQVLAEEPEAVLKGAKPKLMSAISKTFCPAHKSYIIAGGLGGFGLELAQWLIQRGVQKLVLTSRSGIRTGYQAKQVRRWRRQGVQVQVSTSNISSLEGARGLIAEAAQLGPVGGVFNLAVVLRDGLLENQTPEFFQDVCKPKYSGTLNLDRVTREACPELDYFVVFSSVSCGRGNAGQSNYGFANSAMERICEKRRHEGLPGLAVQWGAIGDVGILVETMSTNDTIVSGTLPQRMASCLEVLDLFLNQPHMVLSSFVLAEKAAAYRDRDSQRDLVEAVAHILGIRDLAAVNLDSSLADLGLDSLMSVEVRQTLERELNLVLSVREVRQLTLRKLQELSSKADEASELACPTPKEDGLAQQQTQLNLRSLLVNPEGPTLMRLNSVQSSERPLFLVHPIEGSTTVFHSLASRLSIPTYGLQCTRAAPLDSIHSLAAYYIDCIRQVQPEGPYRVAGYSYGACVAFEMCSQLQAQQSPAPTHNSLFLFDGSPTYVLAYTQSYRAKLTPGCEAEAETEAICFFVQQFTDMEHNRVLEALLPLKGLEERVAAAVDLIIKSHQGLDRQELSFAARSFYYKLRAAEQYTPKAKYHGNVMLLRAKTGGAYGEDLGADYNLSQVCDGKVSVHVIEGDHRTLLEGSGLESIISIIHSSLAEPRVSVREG
Broad substrate specificity ATP-binding cassette transporter ABCG2 (Homo sapiens), sequence (Q9UNQ0 whole entry, looked up): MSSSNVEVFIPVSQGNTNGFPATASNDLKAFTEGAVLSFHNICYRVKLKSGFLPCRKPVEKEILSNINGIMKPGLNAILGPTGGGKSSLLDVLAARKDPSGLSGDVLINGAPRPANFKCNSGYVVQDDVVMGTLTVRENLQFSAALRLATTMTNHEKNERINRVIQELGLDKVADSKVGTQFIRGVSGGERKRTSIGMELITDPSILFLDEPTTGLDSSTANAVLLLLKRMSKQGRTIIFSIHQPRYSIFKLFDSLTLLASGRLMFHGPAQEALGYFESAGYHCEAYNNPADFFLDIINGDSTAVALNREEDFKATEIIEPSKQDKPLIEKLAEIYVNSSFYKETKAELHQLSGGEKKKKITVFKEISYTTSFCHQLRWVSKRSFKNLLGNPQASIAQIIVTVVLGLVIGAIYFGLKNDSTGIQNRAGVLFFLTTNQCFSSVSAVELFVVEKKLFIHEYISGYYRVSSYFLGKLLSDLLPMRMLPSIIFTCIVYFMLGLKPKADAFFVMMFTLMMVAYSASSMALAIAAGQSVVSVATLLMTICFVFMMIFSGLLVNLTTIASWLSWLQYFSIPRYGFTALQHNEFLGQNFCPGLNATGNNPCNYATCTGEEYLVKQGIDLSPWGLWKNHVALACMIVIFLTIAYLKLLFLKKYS

c1ccc2c(c1)ccc1ccccc12
active: [7] 50 µM | [10] 56.2 µM | [16] 9.92 µM | [17] 9.4 µM
not listed: [20]
inactive: all other assays above

ClC1=C(Cl)C(Cl)(Cl)C(Cl)=C1Cl
not listed: [6] | [10] | [17]
inactive: all other assays above

CCCCC(CC)COC(=O)CCCCC(=O)OCc1ccccc1 (stereo unspecified)
active: [7] 50 µM
not listed: [6] | [10] | [17]
inactive: all other assays above

COC(=O)CCCCC(=O)OC
not listed: [2] | [10] | [17] | [20]
inactive: all other assays above

NC(=O)N(O)[C@@H]1C=C[C@H](Oc2cccc(Oc3ccc(F)cc3)c2)C1
inactive: [2] | [12] | [13]
active: [1] 85 µM | [3] 33 µM | [4] 84.1 µM | [5] 50 µM | [7] 27.3 µM | [8] 67.3 µM | [9] 82.1 µM | [11] 64 µM | [14] 21.1 µM | [15] 68 µM | [16] 82.5 µM | [18] 22.7 µM | [19] 65.1 µM

CCCCCCCCOC(=O)CCCCCCCCC(=O)OCCCCCCCC
active: [7] 30.3 µM
not listed: [2] | [6] | [10] | [17] | [20]
inactive: all other assays above

C#C[C@]1(O)CC[C@H]2[C@@H]3CCC4=CC(=O)CC[C@@H]4[C@H]3CC[C@@]21C
active: [1] 50 µM | [13] 9.92 µM | [15] 0.24 µM | [16] 50 µM
not listed: [5] | [6] | [10] | [17]
inactive: all other assays above
